Only some compounds are listed: those with a hit (about 1.1% of all), similar ones and a draw of the others.
OPRM1-OPRD1 inv – mu-delta opioid heterodimer inverse agonism; 0.21% of 340,000 active; inhibition, % at 9.3 µM; P35372+P41143; cell-based MOR-DOR heterodimer luminescence; in the data active means inhibition above about 22%, passing the limit was not always enough;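 further: 0% = cells with DMSO and 100% = wells without cells with DMSO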
Target sequence (P35372 whole entry, looked up): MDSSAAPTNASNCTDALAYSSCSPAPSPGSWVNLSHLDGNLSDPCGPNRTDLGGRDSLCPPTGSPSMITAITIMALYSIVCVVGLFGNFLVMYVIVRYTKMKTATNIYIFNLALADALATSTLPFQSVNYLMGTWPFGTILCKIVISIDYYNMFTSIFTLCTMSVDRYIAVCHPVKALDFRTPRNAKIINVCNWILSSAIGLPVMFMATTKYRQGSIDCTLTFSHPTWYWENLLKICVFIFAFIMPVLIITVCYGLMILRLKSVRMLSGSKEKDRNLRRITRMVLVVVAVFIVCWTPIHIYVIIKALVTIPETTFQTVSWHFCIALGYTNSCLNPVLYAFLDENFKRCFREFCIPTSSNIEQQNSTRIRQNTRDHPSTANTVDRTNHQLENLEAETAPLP
Target sequence (P41143 whole entry, looked up): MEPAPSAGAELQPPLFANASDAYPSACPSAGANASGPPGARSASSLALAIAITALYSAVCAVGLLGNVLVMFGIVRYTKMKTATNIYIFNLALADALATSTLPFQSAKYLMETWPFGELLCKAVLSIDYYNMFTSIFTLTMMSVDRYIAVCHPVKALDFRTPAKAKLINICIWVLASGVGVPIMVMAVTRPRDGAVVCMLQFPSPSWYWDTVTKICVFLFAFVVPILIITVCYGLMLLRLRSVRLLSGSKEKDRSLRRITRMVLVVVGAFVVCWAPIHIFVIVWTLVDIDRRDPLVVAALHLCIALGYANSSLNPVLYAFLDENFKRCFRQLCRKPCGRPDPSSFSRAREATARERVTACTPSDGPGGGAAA
HTR5A ag ctr – HTR5A agonism, opioid heterodimer counter-screen | P47898 | HTR5A agonist assay, luminescence, cell-based | activation, % at 9.3 µM | 0.61% of 340,000 active | AID 504692; in the data active means activation mostly above about 9.5%, no sharp cut-off; inactive means mostly below about 7.6%;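 further: 0% = cells with vehicle only and 100% = reference agonist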
MOR-DOR ag-1 – agonists of human mu-delta opioid receptor heterodimerization. P35372+P41143. cells, OPRM1-OPRD1 heterodimerization, luminescence. activation, % at 9.3 µM. 0.3% of 340,000 active. AID 504326;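 further: 0% = vehicle-treated cells and 100% = reference agonist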
HTR5A inv ctr – counter-screen for OPRM1-OPRD1 inverse agonists: human HTR5A inverse agonism | HTR5A cell line, luminescence | 0.083% of 340,000 active | inhibition, % at 9.3 µM | P47898; in the data active means inhibition mostly above about 23%, no sharp cut-off; inactive means mostly below about 18%;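 further: 0% = cells with DMSO and 100% = no-cell wells with DMSO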
MOR-DOR ag-2 – promotes OPRM1-OPRD1 heterodimerization in HTR5A counter-screen | U2OS counter-screen cells, complementation luminescence, 3 h | shares compounds with HTR5A ag ctr | activation, % at 9.3 µM | 13% of 800 active
HTR5A ag conf – HTR5A (human) agonism, confirmation; shares compounds with HTR5A ag ctr; activation, % at 9.3 µM; 17% of 800 active; HTR5A agonist cell assay, luminescence; in the data active means activation above about 17%;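 further: 0% = cells with vehicle only and 100% = full reference agonist response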
* hit, by the source's call; / = no result given. Unless noted, no stated cut-off is given here; in the data, active means activation above about 18%; inactive means the rest.

SMILES	OPRM1-OPRD1 inv	HTR5A ag ctr	MOR-DOR ag-1	HTR5A inv ctr	MOR-DOR ag-2	HTR5A ag conf
Cc1onc(-c2ccccc2)c1C(=O)N/N=C/c1ccc([N+](=O)[O-])c(O)c1	5	20*	-1	-52	-1	0
CC1CC(C)CN(CC(=O)NNC(=O)COc2ccc(Cl)cc2)C1 (stereo not given)	7	-3	-2	9	/	/
CCN(CC)S(=O)(=O)c1ccc(O)c(C(=O)OCC(=O)N2CCCC2)c1	13	4	-2	-12	/	/
O=C(O)CC1(CC(=O)Nc2ccccc2N2CCOCC2)CCCC1	12	-5	-2	-2	/	/
CCc1ccc(C2NC(=S)NC3=C2C(=O)N(c2ccccc2OC)C(c2ccc(CC)cc2)N3)cc1 (stereo not given)	-28	22*	4	-17	8	0
CCc1ccc(NC(=O)Cn2nc(C(F)(F)F)c3c2CCC3)cc1	-67	20*	11	-31	8	7
CCOC(=O)CCSc1nc(-c2ccc3c(c2)OCO3)cc(C(F)(F)F)c1C#N	-11	18*	2	-42	1	5
CCCCc1ccc(CC(=O)Nc2cc(S(=O)(=O)N3CCOCC3)ccc2O)cc1	4	-1	-1	4	/	/
C/C(=N/NS(=O)(=O)c1ccc(C)cc1C)c1c[nH]c2ccccc12	0	18*	0	-67	3	7
COc1ccc(CNC(=O)[C@@H](NC(=O)C2CCN(S(=O)(=O)c3ccc(C)cc3)CC2)C(C)C)cc1OC	4	0	-1	-1	/	/
CCC(CC)C(=O)c1c[nH]c(C(=O)NCc2cccs2)c1	16	3	-3	4	/	/
CN(C)S(=O)(=O)c1cccc(COC(=O)c2ccc(Cl)cc2O)c1	-3	16*	1	18	39*	-3
CCN(CC)C(=O)c1ccc(S(=O)(=O)N2CCC(c3nc4ccccc4s3)CC2)cc1	-15	21*	2	-55	5	4
CCOC(=O)N1CCN(C(=O)c2cn(CC)c3ccc(S(=O)(=O)N(C)C4CCCCC4)cc3c2=O)CC1	16	-5	-3	20	/	/
CN(C)CCCn1c2c(c(SCC(=O)Nc3ccc4c(c3)OCCO4)nc1=O)CCC2	4	-3	-1	8	/	/
CCCCCCCCOC(=O)CCc1c(C)[nH]c(=S)[nH]c1=O	-31	15*	5	-62	4	7
Cc1cc(NC(=O)CSc2nc(-c3ccc(Cl)cc3)cs2)no1	-31	20*	6	-53	2	6
O=C1CSC(=S)N1Cc1cccs1	-7	1	1	-3	/	/
COc1ccccc1C(CNC(=O)c1cccc(S(=O)(=O)Nc2ccc(C)cc2)c1)N1CCCC1 (stereo not given)	9	25*	-2	-93	2	34*
CCc1ccc(CN2CCC(Oc3ccc(C(=O)N4CCCC4)cc3)CC2)cc1	16	1	-5	5	/	/
Cc1ccccc1OC(C)C(=O)Nc1ccc(S(=O)(=O)Nc2nccs2)cc1 (stereo not given)	4	2	-1	-5	/	/
Cc1ccnc(NC(=O)c2cccc3ccccc23)c1	13	17*	-3	-42	0	0
COc1cccc(NC(=O)COC(=O)COc2cccc3c2OC(C)(C)C3)c1	-10	1	2	-10	/	/
CCN(CC)CCOC(=O)/C=C/c1ccccc1	14	1	-3	-12	/	/
COC(=O)c1cccc(N2C(=O)C(Cl)=C(N3CCOCC3)C2=O)c1	9	6	-2	-43	/	/
SMILES	OPRM1-OPRD1 inv	HTR5A ag ctr	MOR-DOR ag-1	HTR5A inv ctr	MOR-DOR ag-2	HTR5A ag conf
COc1ccc(-c2sc(Nc3cccc4ccccc34)n[n+]2C)c(C)c1C	18	0	-4	-28	/	/
O=C(COC(=O)CN1C(=O)c2ccccc2C1=O)Nc1ccccc1[N+](=O)[O-]	-3	-6	1	14	/	/
CCOP(=O)(c1ccccc1)C(O)c1ccc(Br)cc1 (stereo not given)	6	-1	-1	5	/	/
Cc1cccc(C(=O)NCC(c2ccco2)N(C)C)c1 (stereo not given)	-5	-1	1	2	/	/
CCN(CC)C(=O)c1[nH]cnc1C(=O)NCc1ccccc1	22	2	-5	-30	/	/
O=C(CSc1ccc2ccccc2n1)c1ccc2c(c1)OCO2	-1	40*	0	-121	5	53*
COc1ccc(OC)c(C2SCCN2S(=O)(=O)c2cccc(C(F)(F)F)c2)c1 (stereo not given)	-18	17*	3	-39	3	-4
Cc1ccc2nc(-c3ccc(O)cc3)c(Nc3ccc4c(c3)OCCO4)n2c1	-14	22*	2	-166	1	58*
Cc1ccc(S(=O)(=O)N2CCOC2CNC(=O)C(=O)NCCc2c[nH]c3ccccc23)cc1 (stereo not given)	-1	54*	0	-118	0	-2
CCOC(=O)N1CCN(C(=O)CCn2c(=S)[nH]c3ccccc3c2=O)CC1	14	-3	-3	1	/	/
Cc1c(OCC(=O)NCc2cccnc2)ccc2c3c(c(=O)oc12)CCCC3	8	11	-2	-2	/	/
O=C(c1ccccn1)N1N=C2/C(=C/c3ccc(F)cc3)CCCC2C1c1ccc(F)cc1 (stereo not given)	1	-2	0	-28	/	/
CC(=O)Nc1ccc2nc(NC(=O)c3cccnc3)sc2c1	-1	15*	0	-34	2	51*
CCCNC(=O)C1CCC(CNS(=O)(=O)c2ccc3c(c2)CC(C)N3C(C)=O)CC1 (stereo not given)	19	-2	-3	13	/	/
Oc1ccc(CNc2ccc(F)cc2)c2cccnc12	-99	23*	16	-63	6	4
Cc1ccc(S(=O)(=O)NC(=NC2CCCCC2)c2ccc(Cl)cc2)cc1	-11	14*	1	-43	2	4
O=S(=O)(c1ccccc1F)N1CCN(Cc2cc3c(cc2Br)OCCO3)CC1	16	4	-4	4	/	/
OCCCN=C1CCCc2c1[nH]c1ccc(Cl)cc21	2	5	0	-11	/	/
CC(C)(C)OC(=O)N1CCCC(C(=O)Nc2ccc(C(=O)NCc3ccccc3)cc2)C1 (stereo not given)	1	-4	0	14	/	/
CCn1ncc(/C=N\NC(=O)c2csc3ccccc23)c1C	16	18*	-3	-71	49*	-4
CC1(C)Cc2c(C#N)c(N3CCN(C(=O)c4ccco4)CC3)nc(-c3ccco3)c2CS1	7	18*	-1	-32	0	5
O=C(CSc1nc2ccccc2c(=O)[nH]1)c1ccc(O)cc1O	-21	16*	4	-5	1	2
CCOC(=O)c1sc(NC(=O)c2cc(-c3ccccc3C)nc3ccccc23)c(C#N)c1C	4	2	-1	-4	/	/
CC(C)(O)CC[C@H](OC(=O)c1ccccc1)[C@](C)(O)[C@H]1CC[C@@]2(O)C3=CC(=O)[C@@H]4C[C@@H](O)[C@H](O)C[C@]4(C)C3CC[C@]12C (stereo not given in full)	11	-3	-2	10	/	/
Cc1cc(OCCn2nc(C(=O)O)c3ccccc3c2=O)ccc1C(C)C	-21	20*	3	-55	-2	-9

Bioassay records: PubChem BioAssay, The Scripps Research Institute Molecular Screening Center
